Assay results taken from PubChem BioAssay (NCI).
Compounds without any hit were thinned out: in the full panel of roughly 83,000, 20% have a hit.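 In brief: 96-well plates, 48 h treatment, single concentration, percent growth endpoint.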 A number with no mark means an inactive call. Calls of active or inactive are those of the source. How the source made its calls: active means growth percent below 10; inactive means the rest.

How the values were obtained:
Experiment in all cases: NCI-60 one-dose screen, 48 h (100 = growth as untreated, 0 = no growth, -100 = all killed)
[1] = system: SK-MEL-2 melanoma; details: 10 µM unless noted
[2] = system: EKVX NSCLC; details: 10 µM unless noted
[3] = system: SN12C renal; details: 10 µM unless noted
[4] = system: UO-31 renal; details: 10 µM unless noted
[5] = system: TK-10 renal; details: 10 µM unless noted
[6] = system: ACHN renal; details: 10 µM unless noted
[7] = system: CAKI-1 renal; details: 10 µM
[8] = system: A498 renal; details: 10 µM unless noted
[9] = system: CCRF-CEM leukemia; details: 10 µM unless noted
[10] = system: MOLT-4 leukemia; details: 10 µM unless noted
[11] = system: SR leukemia; details: 10 µM unless noted
[12] = system: RPMI-8226 leukemia; details: 10 µM unless noted
[13] = system: OVCAR-8 ovarian; details: 10 µM unless noted
[14] = system: OVCAR-5 ovarian; details: 10 µM unless noted
[15] = system: OVCAR-4 ovarian; details: 10 µM unless noted
[16] = system: SK-OV-3 ovarian; details: 10 µM unless noted
[17] = system: IGROV1 ovarian; details: 10 µM unless noted
[18] = system: OVCAR-3 ovarian; details: 10 µM unless noted
[19] = system: HS 578T breast; details: 10 µM unless noted
[20] = system: NCI/ADR-RES ovarian; details: 10 µM unless noted

Structure (SMILES) | growth [1] | growth [2] | growth [3] | growth [4] | growth [5] | growth [6] | growth [7] | growth [8] | growth [9] | growth [10] | growth [11] [%] | growth [12] | growth [13] | growth [14] | growth [15] | growth [16] | growth [17] | growth [18] | growth [19] | growth [20]
Oc1ccc(-c2nnc(SCc3ccc(O)c4ncccc34)o2)cc1 | 17% | 15.6% | 6.09% (active) | -5.74% (active) | 13.6% | 3.36% (active) | 3.35% (active) | -8.21% (active) | 12.1% | 16.5% | 37.4 | 4.27% (active) | 15.9% | 27.1% | 9.9% (active) | -3.56% (active) | 3.93% (active) | 6.01% (active) | -0.346% (active) | 7.18% (active)
CCCC(=O)NC(c1cccnc1)c1ccc2c(C)ccnc2c1O (stereo not given) | 42.5% | 15.1% | 29.1% | 11.8% | 33.3% | 13.8% | 19.2% | 37.8% | 4.51% (active) | 13.9% | 41.2 | 32.1% | 21.1% | 32.3% | 11.2% | 19.7% | 19.2% | 13.1% | 67.6% | 9.99% (active)
C/C(=C(/C)C1CC1CCN(C(=O)c1ccccn1)S(=O)(=O)c1ccc(C)cc1)C1CCCCC1 (stereo not given) | 101% | 77.6% | 98.2% | 86.4% | 105% | 99.3% | 78.9% | 94.6% | 92.5% | 88.2% | 105 | 92.2% | 96.8% | 93.1% | 83.8% | 101% | 103% | 108% | 102% | 81.9%
COc1cc(/C=N/n2cnc3oc(-c4ccccc4)cc3c2=N)cc(CN2CCCCC2)c1O | -38.5% (active) | -22.7% (active) | -78.8% (active) | -91.6% (active) | -82.5% (active) | -97.7% (active) | -94.2% (active) | 15% | -6.9% (active) | 2% (active) | 28.9 | -30.4% (active) | -38.7% (active) | -81% (active) | -63.1% (active) | 105% | -82.5% (active) | 114% | -35.9% (active) | -0.827% (active)
Fc1ccc(-c2cc3nc(C(Cl)Cl)nc(-c4cccs4)n3n2)cc1 | 87.7% | 6.21% (active) | 64.5% | 40.6% | 7.64% (active) | -19.9% (active) | -20.4% (active) | -20.7% (active) | 86% | 65.4% | 83.8 | -3.54% (active) | 24% | 9.21% (active) | 29.8% | 32% | 61.2% | -26.2% (active) | -5.63% (active) | 5.56% (active)
CCCCOc1ccc(S(=O)(=O)N2CCN(c3nccc(N4CCOCC4)n3)CC2)cc1 | 33.5% | 46.3% | 28.7% | 24.8% | 44.3% | 15.1% | 13.8% | -1.44% (active) | 49.8% | 24.2% | 46.3 | 6.35% (active) | 49.5% | 56.2% | 49.4% | 12.8% | 9.51% (active) | 105% | 69.4% | 31.2%
O=C(CCCCCCN1CC(=O)N2[C@@H](c3cccc(Cl)c3)c3[nH]c4ccccc4c3C[C@H]2C1=O)NO | 56% | 70.1% | 65.7% | 60.3% | 57.1% | 87.1% | 47.7% | 72.8% | 17.1% | 17.5% | 39.5 | 15% | 34.8% | 54.3% | 61% | 51.8% | 4.61% (active) | 36.3% | 69.3% | 94.3%
CS(=O)(=O)c1ccc(-c2nn(-c3ccccc3)cc2/C=N/NC(=O)c2ccncc2)cc1 | 107% | 98.4% | 98.6% | 94.2% | 97.3% | 107% | 93.9% | 113% | 102% | 97.2% | 87 | 115% | 101% | 107% | 104% | 109% | 104% | 109% | 108% | 94.7%
